# Active and inactive are the calls of the source.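 The calls were made as follows: active = compounds lowering absorbance whose fitted half-effect dose is at most twice the highest valid tested dose; inconclusive = flat fit between 30 and 70% inhibition, or poor fit; inactive = the rest, including opposite-direction activity.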
# Molecular target: Protein disulfide-isomerase A6 (Homo sapiens) (UniProt Q15084)
# Assay: ERp5 reductase inhibition selectivity check, dose response, selectivity assay for PDI inhibitor antithrombotic project, biochemical, insulin aggregation absorbance, dry powder samples (AID 624320)
# Details: absorbance 650 nm, 120 min; series mostly up to 18 µM
# Protein disulfide-isomerase A6 (Homo sapiens), sequence (Q15084 whole entry, looked up): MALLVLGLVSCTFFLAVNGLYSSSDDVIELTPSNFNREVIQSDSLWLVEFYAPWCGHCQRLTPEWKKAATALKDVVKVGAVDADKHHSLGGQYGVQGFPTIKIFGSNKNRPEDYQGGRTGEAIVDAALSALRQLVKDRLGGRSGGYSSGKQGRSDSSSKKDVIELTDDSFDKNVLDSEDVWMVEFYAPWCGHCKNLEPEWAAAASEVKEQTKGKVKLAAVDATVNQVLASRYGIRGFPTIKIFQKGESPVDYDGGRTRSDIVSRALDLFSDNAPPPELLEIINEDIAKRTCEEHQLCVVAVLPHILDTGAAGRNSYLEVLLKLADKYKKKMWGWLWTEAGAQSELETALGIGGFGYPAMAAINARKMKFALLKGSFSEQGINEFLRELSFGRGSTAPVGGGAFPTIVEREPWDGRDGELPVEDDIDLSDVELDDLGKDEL
smiles,measurement,value
C[C@H]1CN([C@@H](C)CO)C(=O)c2cccc(NS(C)(=O)=O)c2O[C@H]1CN(C)Cc1ccc(Oc2ccccc2)cc1,outcome,inactive

# Source: PubChem BioAssay AID624320 (Broad Institute, 2012)
